Experimental data published in PubChem BioAssay (NCI).
This is part of a sample that, as a whole, favours compounds with a hit. Of some 83,000 tested, about 20% had one in any assay.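 Treatment: one concentration, 48 hours, 96-well format. Scoring: percent growth, with anything below 10 considered active.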 Active and inactive are the calls of the source.

Experiments:
Assay in all cases: NCI-60 one-dose screen, 48 h (100 = growth as untreated, 0 = no growth, -100 = all killed)
Conditions in all cases: 10 µM unless noted
[1] = tested on: DU-145 prostate
[2] = tested on: K-562 leukemia
[3] = tested on: MALME-3M melanoma
[4] = tested on: MDA-MB-231 breast
[5] = tested on: RXF 393 renal
[6] = tested on: SF-268 CNS
[7] = tested on: SF-295 CNS
[8] = tested on: SF-539 CNS
[9] = tested on: UACC-257 melanoma
[10] = tested on: M14 melanoma
[11] = tested on: HCT-15 colon
[12] = tested on: HT29 colon
[13] = tested on: SNB-75 CNS
[14] = tested on: SNB-19 CNS
[15] = tested on: U251 CNS
[16] = tested on: PC-3 prostate
[17] = tested on: SK-MEL-5 melanoma
[18] = tested on: UACC-62 melanoma
[19] = tested on: LOX IMVI melanoma
[20] = tested on: SK-MEL-28 melanoma

Measured: growth

CC[C@H](CC[C@@H](C)[C@H]1CC[C@H]2[C@@H]3CC=C4C[C@@H](OCCc5nn[nH]n5)CC[C@]4(C)[C@H]3CC[C@]12C)C(C)C
inactive: [1] 101% | [2] 92.4% | [3] 108% | [4] 117% | [5] 129% | [6] 100% | [7] 98.1% | [8] 103% | [9] 103% | [10] 108% | [11] 102% | [12] 94.8% | [13] 107% | [14] 110% | [15] 105% | [16] 112% | [17] 111% | [18] 118% | [19] 99.9% | [20] 110%

CCOc1ccc(/C=N/Nc2cc(C)nc3ccc(Cl)cc23)cc1
inactive: [1] 44.4% | [4] 43% | [6] 75.2% | [8] 83.6% | [9] 69.5% | [12] 26.9% | [13] 101% | [14] 76.1% | [16] 71.2% | [17] 66.2% | [18] 68.2% | [20] 28.2%
active: [2] -38.7% | [3] -38.9% | [5] 0.829% | [7] -64.6% | [10] -39.6% | [11] -0.545% | [15] 8.99% | [19] -85.6%

FC(F)(F)c1cccc(Nc2ccccc2)c1
inactive: [1] 110% | [2] 95.5% | [3] 99.7% | [4] 104% | [5] 109% | [6] 103% | [7] 99.9% | [8] 95.5% | [9] 97.4% | [10] 106% | [11] 99.4% | [12] 105% | [13] 94.7% | [14] 98.2% | [15] 97.7% | [16] 102% | [17] 103% | [18] 96.5% | [19] 98.7% | [20] 102%

CCCCCCCC(=O)Nc1nc2[nH]c(CN3CCN(Cc4cccc(I)c4)CC3)c(CN3CCN(Cc4cccc(I)c4)CC3)c2c(=O)[nH]1
active: [1] -83.5% | [2] -43.8% | [3] -49.9% | [4] -89.8% | [5] -96.1% | [6] -82.9% | [7] -69.5% | [8] -89.4% | [9] -33% | [10] -56.6% | [11] -91.5% | [12] -69.8% | [13] -73.2% | [14] -87.5% | [15] -94.6% | [16] -45.7% | [17] 2.56% | [18] -98.1% | [19] -96.6% | [20] -78.1%

CN(C)CCCn1c2c(c3ccc(-c4ccn[nH]4)cc3c1=O)C(=O)c1ccccc1-2
inactive: [2] 24.5% | [3] 39.7% | [4] 71.1% | [5] 68.3% | [6] 44.6% | [8] 46.4% | [9] 70.3% | [10] 48% | [11] 10.9% | [12] 15.5% | [13] 53.1% | [14] 22.7% | [15] 16.9% | [16] 52.3% | [17] 31.5% | [18] 50.3% | [19] 15% | [20] 89.8%
active: [1] 4.84% | [7] 1.34%

CCCCCCOc1ccc(C(=N)N(CCCC)CCCC)c2ccccc12
active: [1] -92.4% | [2] -42.3% | [3] -82.7% | [4] -89.7% | [5] -94.5% | [6] -84.4% | [7] -89.1% | [8] -92.8% | [9] -85.5% | [10] -96.1% | [11] -82.1% | [12] -83.2% | [13] -98.9% | [14] -88.9% | [15] -77.7% | [16] -84.2% | [17] -99.3% | [18] -86% | [19] -92.6% | [20] -94.3%

Fc1ccc(-n2cc(COc3ncnc4sc5c(c34)CCCC5)nn2)cc1Cl
inactive: [1] 105% | [2] 95.5% | [3] 92.1% | [4] 95.8% | [5] 103% | [6] 95.8% | [7] 105% | [8] 98.8% | [9] 102% | [10] 94.2% | [11] 100% | [12] 97.3% | [13] 90.5% | [14] 94.7% | [15] 99.7% | [16] 89.5% | [17] 103% | [18] 92.2% | [19] 93.7% | [20] 110%

CN1CCN(CC#CCNC(=O)[C@]23CCC(C)(C)C[C@H]2C2=CC[C@@H]4[C@@]5(C)Cc6c([nH]c7ccccc67)C(C)(C)[C@@H]5CC[C@@]4(C)[C@]2(C)CC3)CC1
active: [2] 1.31% | [12] 7.18%
inactive: [1] 61.9% | [3] 26.6% | [4] 74.1% | [5] 66.5% | [6] 70% | [7] 108% | [8] 82.6% | [9] 82.2% | [10] 51.5% | [11] 39.2% | [13] 92.7% | [14] 79.3% | [15] 42.7% | [16] 56.7% | [17] 75.1% | [18] 95.7% | [19] 66.7% | [20] 79%

COc1ccc(CNCCN2C(=O)c3ccc4c5c(ccc(c35)C2=O)C(=O)N(CCNCc2ccc(OC)cc2)C4=O)cc1
active: [1] -90.6% | [2] -37.8% | [3] -76.3% | [4] -16.7% | [5] -93% | [6] -71.2% | [7] -62.2% | [8] -77.3% | [9] -91% | [10] -72.8% | [11] -68.1% | [12] -55.3% | [13] -95.7% | [14] -90.9% | [15] -91.8% | [16] -76% | [17] -99.6% | [18] -84.4% | [19] -74.7% | [20] -96.2%

CC(=O)OCC(=O)C1(O)C(C)CC2C3C=C(C)C4=Cc5c(cnn5-c5ccccc5)CC4(C)C3C(O)CC21C (stereo not given)
active: [2] 2.57% | [4] -11.2% | [5] -5.14% | [7] -51.1% | [8] -21.3% | [10] -4.56% | [11] -36.2% | [12] -54.9% | [13] -8.24% | [16] 9.92% | [17] -14.2% | [18] -26.6% | [19] 6.79%
inactive: [1] 27.1% | [3] 25.6% | [6] 31.1% | [9] 52.3% | [14] 10.3% | [15] 14.3% | [20] 35.3%

CCNNC(=O)[C@@H]1[C@H](c2cc(OC)c(OC)c(OC)c2)c2cc3c(cc2[C@H](O)[C@H]1CO)OCO3
inactive: [2] 13.7% | [3] 56.3% | [4] 39.6% | [5] 15.3% | [6] 31.1% | [9] 53% | [13] 30.3% | [14] 35.6% | [15] 12.7% | [16] 12.5% | [18] 50% | [19] 14.4% | [20] 55%
active: [1] -24% | [7] 9.93% | [8] -10.9% | [10] -19.5% | [11] 5.4% | [12] -10% | [17] -38.8%

Cc1cc(C(=O)Nc2ncnc3nc[nH]c23)no1
inactive: [1] 108% | [2] 87% | [3] 105% | [4] 105% | [5] 107% | [6] 99.7% | [7] 99.3% | [8] 96.9% | [9] 112% | [10] 99% | [11] 102% | [12] 103% | [13] 79.5% | [14] 96.6% | [15] 105% | [16] 97% | [17] 101% | [18] 97% | [19] 99.4% | [20] 106%

Cc1ccc(S(=O)(=O)Nc2ccc(Cl)cc2)cc1
inactive: [1] 118% | [2] 97.6% | [3] 100% | [4] 86.6% | [5] 103% | [6] 107% | [7] 91.2% | [8] 104% | [9] 105% | [10] 103% | [11] 107% | [12] 112% | [13] 82.7% | [14] 96.9% | [15] 96.4% | [16] 87.2% | [17] 106% | [18] 77.2% | [19] 95.1% | [20] 97.2%

CCCCN(CCCC)CCc1c(C)cc(C)c(CCN(CCCC)CCCC)c1O
inactive: [1] 52.9% | [2] 21.2% | [4] 48.3% | [5] 40.1% | [6] 49.5% | [7] 31.3% | [8] 67.6% | [10] 38.8% | [11] 36.7% | [12] 11.9% | [13] 82.8% | [14] 22.8% | [15] 24.6% | [16] 14.1% | [19] 28.2% | [20] 23.2%
active: [3] -15.9% | [9] 7.47% | [17] 0.474% | [18] 3.34%

CC(=O)OC1CCC2(C)C(CCC3C4CC=C(C(C)=O)C4(C)OC(=O)CC32)C1 (stereo not given)
active: [2] -12.4% | [3] -25.6% | [5] -60.5% | [9] -74.9% | [10] -31.6% | [11] 5.27% | [12] -59.4% | [19] -19.9% | [20] 4.51%
inactive: [1] 38.2% | [4] 35.3% | [6] 53% | [7] 73.1% | [8] 61.7% | [13] 95% | [14] 94.6% | [15] 54.8% | [16] 73.2% | [17] 54.7% | [18] 37.8%
